For experiment [1], the target named is alpha-glucosidase (Oryza sativa, rice) (UniProt Q653V4). Briefly: Counterscreen for Glucocerebrosidase Inhibitors: qHTS Assay for Rice alpha-Glucosidase at pH 5.0 (AID 997).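 Further: 0% = full activity with enzyme and -100% = basal without enzyme.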 Summed up:
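Endpoint fluorogenic assay at pH 5.0: compounds (0.7 nM to 77 uM) titrated against 4 nM rice enzyme and 400 uM 4-MU-alpha-glucoside for 20 min at room temperature; NaOH/glycine stop, read ex 365/em 440 nm, Hill-fitted AC50.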
For orientation: The purpose of a counterscreen is to sort out artefacts and off-target activity.

Experiment [2] concerns the target DNA repair nuclease/redox regulator APEX1 (Homo sapiens) (UniProt P27695). The experiment can be described thus: qHTS Validation Assay for Inhibitors of the Human Apurinic/apyrimidinic Endonuclease 1 (APE1) (AID 1705;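 further: TAMRA fluorescence gain over two minutes as APE1 cuts a quenched THF abasic duplex; on the % scale 0 is the no-effect control and ±100 the full control effect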). In short, it runs like this: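 Substrate: 50 nM final fluorophore/quencher THF-abasic duplex. Enzyme preincubated with compounds 15 min, RT. Progress derived from fluorescence difference, third minus first kinetic read.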
For orientation: In qHTS, concentration-response curves come from the screen itself.

The nature of experiment [3]: Counterscreen for APE1 Inhibitors: Fluorescent Dye Displacement Validation Assay (AID 1707).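 Further: plate controls were ThO with dsDNA and no compound for no effect and ThO without dsDNA for full effect.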 Summed up:
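Reaction mixture of 250 nM Thiazole Orange and 50 nM double-stranded abasic-site DNA was dispensed, compounds were pin-transferred, and fluorescence was read at endpoint (480 nm ex, 540 nm em). Reduced fluorescence indicated dye displacement by DNA binding.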

In experiment [4] the target is Endonuclease 4 (Escherichia coli (strain K12)) (UniProt P0A6C1). The experiment can be described thus: Counterscreen for APE1 Inhibitors: qHTS Validation Assay for Inhibitors of Endonuclease IV (AID 1708). Further: on the % scale 0 is the no-effect control and ±100 the full control effect. Summed up: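 Conditions: 2 nM enzyme, 50 nM TAMRA/BHQ-2 substrate, pH 7.5 Tris buffer with 2 mM MgCl2, RT. Compound preincubation 15 min; readout three fluorescence reads 60 s apart, third-minus-first.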

Experiment [5] in a line: qHTS for differential inhibitors of proliferation of Plasmodium falciparum line 7G8 (AID 1815).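 Further: parasite growth measured after three days of incubation.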 Further: potency means the concentration at half of the fitted maximal effect.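 On activity change, negative = inhibition: plate controls were vehicle wells for no effect and reference inhibitor wells for full effect.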
Experiment [6] can be described thus: qHTS for differential inhibitors of proliferation of Plasmodium falciparum line GB4 (AID 1816).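 Further: parasite growth measured after 72 h incubation.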 Further: potency means the concentration at half of the fitted maximal effect.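 On activity change, negative = inhibition: 0% = vehicle DMSO and -100% = reference inhibitor.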 The following applies: Potency: Plasmodium falciparum GB4 proliferation inhibition.
The nature of experiment [7]: qHTS for differential inhibitors of proliferation of Plasmodium falciparum line 3D7 (AID 1876). Further: potency means the concentration at half of the fitted maximal effect.
Experiment [8] is described as follows: qHTS for differential inhibitors of proliferation of Plasmodium falciparum line D10 (AID 1877).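 Further: parasites grown with compound for 72 h before DNA staining.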 Further: potency means the concentration at half of the fitted maximal effect.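 On activity change, negative = inhibition: plate controls were vehicle wells for no effect and reference inhibitor wells for full effect.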
Experiment [9] can be described thus: qHTS for differential inhibitors of proliferation of Plasmodium falciparum line Dd2 (AID 1882).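 Further: plate controls were DMSO vehicle for no effect and 0.29 µM artemisinin for full effect; nearly all actives have a fitted effect of over 65% in size.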 The following applies: Potency: Plasmodium falciparum Dd2 proliferation inhibition. Summed up: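 SYBR Green DNA fluorescence (ex 485, em 535 nm) after overnight lysis quantifies parasite growth; compound exposure lasted 72 h at 37 C on infected red cells at 2.5% hematocrit, 0.3% parasitemia (final). Artemisinin 0.29 uM and vehicle wells define normalization.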

The nature of experiment [10]: qHTS for differential inhibitors of proliferation of Plasmodium falciparum line W2 (AID 1883).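 Further: parasites grown with compound for 72 h before lysis and staining.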 Further: potency means the concentration at half of the fitted maximal effect.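 On activity change, negative = inhibition: 0% = vehicle wells and -100% = control inhibitor wells.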 The settings on record: Potency: Plasmodium falciparum W2 proliferation inhibition.
Experiment [11] in a line: qHTS for differential inhibitors of proliferation of Plasmodium falciparum line HB3 (AID 1886).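 Further: parasites grown with compound for 72 h before SYBR Green readout.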 Further: potency means the concentration at half of the fitted maximal effect.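 On activity change, negative = inhibition: plate controls were vehicle for no effect and reference inhibitor for full effect.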 The settings on record: Potency: Plasmodium falciparum HB3 proliferation inhibition.
Experiment [12] in a line: qHTS Assay for Modulators of Human Peripheral Myelin Protein 22 (PMP22) Expression/Activity (AID 1967; active means well fitted curve in the direction sought with a large enough effect in the signal ratio; the % refers to the signal ratio;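 further: 0% = untreated cells and 100% end not stated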). Summed up:
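Engineered MSC80 cells, Pmp22-promoter green and EF-alpha red luciferase reporters; 24h compound treatment at 37 °C. Concentration-response fits on green, red and ratio signals, each overlap-corrected, with %Activity normalized to untreated wells.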

In experiment [13] the target is ATP-dependent DNA helicase Q1 (Homo sapiens) (UniProt P46063). The experiment can be described thus: qHTS Validation Assay for Inhibitors of RecQ-Like Dna Helicase 1 (RECQ1) (AID 2353).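 Further: plate controls were DMSO vehicle for no effect and enzyme-free control for full effect.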 Summed up: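 RECQ1T1 50 nM; forked duplex (20 bp + 30-nt ss tails) 200 nM, ATP 2 mM final; pH 8.0, 2 mM MgCl2, 2.5 ug/ml poly(dI-dC); 15 min compound preincubation; discontinuous kinetic read over 2 h at RT.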

Experiment [14] is described as follows: qHTS Assay for Lipid Storage Modulators (AID 1519; calls by dose curve; on activity change, negative = inhibition: on the % scale 0 is the no-effect control and ±100 the full control effect). The following applies: Drosophila S3 cells, BODIPY lipid droplet/cell ratio, laser cytometry, cells loaded with oleic acid; for activity change, negative = inhibition: at 57.5 µM (top of the series). In short, it runs like this:
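Cells seeded at 5,000 per well were treated with compounds over a concentration series and loaded with oleic acid (400 uM, as added). Lipid droplet fluorescence (488 nm excitation, 500-530 nm channel) was read by laser-scanning cytometry and normalized to 20 uM Triacsin C.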

Experiment [15] concerns the target Ferritin light chain (Equus caballus) (UniProt P02791). The experiment can be described thus: qHTS Validation Assay for Identification of Novel General Anesthetics (AID 2323). Further: on the % scale 0 is the no-effect control and ±100 the full control effect. In short, it runs like this:
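Normalized fluorescence response, scaled between free 1-AMA and 1-AMA/apoferritin complex, fitted to a four-parameter Hill equation for concentration-effect values. Binding mix: 10 uM horse-spleen apoferritin, 50% saturated 1-AMA in PBS; read 380/535 nm after 10 min.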

Experiment [16] addresses RecQ-like DNA helicase BLM (Homo sapiens) (UniProt P54132). Briefly: qHTS Validation Assay for Inhibitors of Bloom's syndrome helicase (BLM) (AID 2364).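 Further: plate controls were DMSO vehicle for no effect and enzyme-free control for full effect.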 Summed up: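 50 nM BLM preincubated 15 min at room temperature with compound in pH 8.0 Tris buffer containing 2.5 ug/ml poly(dI-dC); started with 200 nM TAMRA/BHQ-2 forked duplex and 2 mM ATP (final). Unwinding read as TAMRA fluorescence increase, two reads 2 h apart.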

The nature of experiment [17]: Validation of Assay for Modulators of Lamin A Splicing (AID 1459; active means well fitted curve in the direction sought with a large enough effect in the signal ratio; the % refers to the signal ratio;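 further: cells exposed to compound for two days before reading; 0% is about no effect; ratio rise marks activators and ratio drop marks inhibitors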). Summed up: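 Dual-reporter HeLa S3 line (lamin A-EGFP minigene, DsRed2) treated with compounds 48 hrs, 0.5% DMSO final. Endpoint: EGFP/DsRed2 total intensity ratio from laser-scanning microplate cytometry.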
[18] abbreviates: measured here: cell count channel max response.
Setting [19] is: measured here: lipid channel max response.

The record followed here is PubChem BioAssay (NCATS).

Several values for one entry are separate records, joined by “and”; a condition that tells them apart may be missing. Equal entries are not always repeated. Records with an inconclusive call do not appear. Activity calls are given as the source filed them. Unless noted, the call rests on the fitted dose curve; in most records, active means well fitted curve in the direction sought with a large enough effect; inconclusive means small, poorly fitted or top-dose-only effect, or another doubt; inactive means no such curve, though single readings can be large; an effect the other way counts as inactive or inconclusive.

Chain of DNA repair nuclease/redox regulator APEX1 (Homo sapiens) (P27695 whole entry, looked up): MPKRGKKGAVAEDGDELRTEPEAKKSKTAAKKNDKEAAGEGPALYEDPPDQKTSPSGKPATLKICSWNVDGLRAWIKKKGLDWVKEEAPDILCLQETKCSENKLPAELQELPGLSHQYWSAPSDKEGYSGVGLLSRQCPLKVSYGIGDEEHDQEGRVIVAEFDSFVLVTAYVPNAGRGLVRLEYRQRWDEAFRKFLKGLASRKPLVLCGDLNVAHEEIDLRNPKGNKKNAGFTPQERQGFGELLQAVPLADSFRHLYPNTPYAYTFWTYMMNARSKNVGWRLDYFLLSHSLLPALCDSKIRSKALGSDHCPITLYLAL
Chain of Ferritin light chain (Equus caballus) (P02791 2-175 limits assumed): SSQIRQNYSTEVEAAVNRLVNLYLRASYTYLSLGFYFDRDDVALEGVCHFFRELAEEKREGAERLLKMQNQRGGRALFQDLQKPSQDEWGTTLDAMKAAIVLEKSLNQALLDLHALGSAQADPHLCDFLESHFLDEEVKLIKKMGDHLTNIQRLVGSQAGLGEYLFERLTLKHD
Chain of ATP-dependent DNA helicase Q1 (Homo sapiens) (P46063 whole entry, looked up): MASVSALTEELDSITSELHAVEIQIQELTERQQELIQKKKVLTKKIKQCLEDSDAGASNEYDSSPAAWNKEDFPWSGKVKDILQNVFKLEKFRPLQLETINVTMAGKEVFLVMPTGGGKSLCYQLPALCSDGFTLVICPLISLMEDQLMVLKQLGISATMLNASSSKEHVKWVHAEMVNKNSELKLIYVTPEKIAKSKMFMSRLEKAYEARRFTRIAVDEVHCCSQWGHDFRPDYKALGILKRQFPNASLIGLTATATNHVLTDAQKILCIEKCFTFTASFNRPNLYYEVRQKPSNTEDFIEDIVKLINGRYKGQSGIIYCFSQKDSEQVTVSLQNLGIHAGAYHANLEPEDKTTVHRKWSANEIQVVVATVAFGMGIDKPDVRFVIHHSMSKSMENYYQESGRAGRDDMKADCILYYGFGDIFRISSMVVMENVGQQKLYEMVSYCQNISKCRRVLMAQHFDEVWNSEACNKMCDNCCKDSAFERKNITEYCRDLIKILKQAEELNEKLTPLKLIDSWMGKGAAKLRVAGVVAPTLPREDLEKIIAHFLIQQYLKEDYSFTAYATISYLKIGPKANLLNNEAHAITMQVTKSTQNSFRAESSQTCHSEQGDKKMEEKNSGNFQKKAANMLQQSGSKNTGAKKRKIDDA
Chain of RecQ-like DNA helicase BLM (Homo sapiens) (P54132 whole entry, looked up): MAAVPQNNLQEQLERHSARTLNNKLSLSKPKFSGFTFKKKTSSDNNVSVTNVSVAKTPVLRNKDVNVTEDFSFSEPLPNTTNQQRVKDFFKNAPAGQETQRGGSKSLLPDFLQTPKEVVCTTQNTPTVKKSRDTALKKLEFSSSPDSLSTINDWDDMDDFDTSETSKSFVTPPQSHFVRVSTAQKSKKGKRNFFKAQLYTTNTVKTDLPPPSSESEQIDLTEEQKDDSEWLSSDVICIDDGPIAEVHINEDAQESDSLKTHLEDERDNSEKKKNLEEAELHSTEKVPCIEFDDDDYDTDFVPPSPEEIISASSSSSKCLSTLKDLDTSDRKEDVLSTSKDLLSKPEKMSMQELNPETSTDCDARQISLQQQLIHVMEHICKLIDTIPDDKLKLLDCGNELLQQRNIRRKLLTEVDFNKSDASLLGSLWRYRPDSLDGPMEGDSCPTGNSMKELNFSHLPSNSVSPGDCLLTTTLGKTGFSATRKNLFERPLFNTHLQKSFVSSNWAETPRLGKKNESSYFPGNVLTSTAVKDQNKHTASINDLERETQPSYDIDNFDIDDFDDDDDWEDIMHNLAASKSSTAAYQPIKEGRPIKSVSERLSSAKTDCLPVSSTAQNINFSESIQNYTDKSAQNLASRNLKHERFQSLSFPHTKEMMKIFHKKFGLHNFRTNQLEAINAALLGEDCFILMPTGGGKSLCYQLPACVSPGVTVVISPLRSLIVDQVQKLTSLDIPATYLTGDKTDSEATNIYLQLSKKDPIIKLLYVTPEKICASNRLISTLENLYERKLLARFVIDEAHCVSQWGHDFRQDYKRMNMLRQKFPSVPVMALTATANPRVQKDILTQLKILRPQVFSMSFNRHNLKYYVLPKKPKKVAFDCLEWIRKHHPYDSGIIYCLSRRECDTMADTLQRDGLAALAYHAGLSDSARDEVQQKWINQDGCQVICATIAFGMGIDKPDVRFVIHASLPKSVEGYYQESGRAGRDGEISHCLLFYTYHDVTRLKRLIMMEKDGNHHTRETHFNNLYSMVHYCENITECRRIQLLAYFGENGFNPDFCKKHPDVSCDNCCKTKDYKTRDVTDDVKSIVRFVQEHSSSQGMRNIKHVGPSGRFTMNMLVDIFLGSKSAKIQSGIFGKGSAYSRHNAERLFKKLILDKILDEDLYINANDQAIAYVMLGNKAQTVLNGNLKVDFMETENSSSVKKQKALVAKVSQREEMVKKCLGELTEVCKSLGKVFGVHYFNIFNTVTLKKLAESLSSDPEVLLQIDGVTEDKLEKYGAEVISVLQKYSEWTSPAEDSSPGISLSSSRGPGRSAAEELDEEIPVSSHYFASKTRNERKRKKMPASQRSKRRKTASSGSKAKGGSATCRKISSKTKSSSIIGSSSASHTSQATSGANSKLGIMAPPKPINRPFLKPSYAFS

`CCCCCCCCCCCCCCSCC(=O)O`: the outcome in [1] and in experiment [12] was inactive. The Potency entry in experiment [2], in experiment [3], in experiment [4], in [5], in experiment [6] and in experiment [7] was “inactive” each time. Besides, the Potency result in experiment [8], in experiment [9], in experiment [10], in [11] and in experiment [13] was “inactive” throughout.
Consider `O=c1cc(-c2ccccc2)[nH]c2nc(Cl)ccc12`, for which the compound was classed as inactive in experiment [1]. Also, the activity change, negative = inhibition in experiment [14] was 0.241% (inactive). The max response in experiment [14] (setting [18]) is 61.8%; in [14] (setting [19]), 65%. In addition, the Potency entry in [2], in experiment [3], in experiment [9], in experiment [15] and in experiment [13] was “inactive” throughout. Further, the Potency in experiment [5] was 10 µM (active); in [6], 14.1 µM (active); in experiment [10], 10 µM (active).
Take `CCCc1c(OCCCOc2ccc(OCC(=O)O)cc2)ccc(C(C)=O)c1O`: the call in experiment [1] and in experiment [12] was inactive. For the same compound, the activity change, negative = inhibition in experiment [14] is 1% (inactive). Moreover, the max response was determined as 51.1% in experiment [14] (setting [18]) and 51.4% in [14] (setting [19]). For the same compound, the Potency result in experiment [2], in experiment [5], in [6], in experiment [7], in experiment [8] and in [9] was “inactive” in each case. For the same compound, the Potency result in experiment [10] and in [11] was “inactive” in each case.
As to `O=c1[nH]c2ccccc2c2ccccc12`, in [1], the call was inactive. In experiment [14], the activity change, negative = inhibition was 1.72% (inactive). Further, the max response in experiment [14] (setting [18]) amounted to 17.8%; in [14] (setting [19]), 20.4%. Besides, the Potency entry in experiment [2], in [3], in [4], in [6], in [7] and in experiment [9] was “inactive” in each case. For the same compound, the Potency entry in experiment [11], in experiment [15] and in [13] was “inactive” throughout.
Turning to `Nc1ccc2c3c(cccc13)C(=O)NC2=O`, the compound was classed as inactive in experiment [1]. Besides, the activity change, negative = inhibition in [14] was 0.251% (inactive). The max response in experiment [14] (setting [18]) is -11.6%; in experiment [14] (setting [19]), -11.3%. The Potency result in [4], in experiment [8], in [9], in experiment [11] and in [15] was “inactive” each time.
For the compound `Clc1nccc2c1ccc1ccccc12`, the outcome in experiment [1] was inactive. In addition, the activity change, negative = inhibition in [14] is -1.52% (inactive). Besides, the max response in experiment [14] (setting [18]) was -15.2%; in experiment [14] (setting [19]), -17.8%. Also, the Potency result in experiment [3], in experiment [5], in [6], in experiment [7], in experiment [8] and in experiment [9] was “inactive” each time. Besides, the Potency entry in experiment [11], in experiment [15], in [13] and in experiment [16] was “inactive” throughout.
On to `C/C(=C\c1ccc(C(=O)O)cc1)c1ccc2c(c1)C(C)(C)CCC2(C)C`, for which, in experiment [1], the compound was classed as inactive. Also, in experiment [14], the activity change, negative = inhibition was -4.87% (inactive) and -0.58% (inactive). For the same compound, the max response in experiment [14] (setting [18]) was -0.191% and 31.2%; in experiment [14] (setting [19]), -3.14% and 29.9%. Also, the Potency result in [2], in [3], in experiment [6], in [9], in [11] and in [15] was “inactive” in each case.
Take `CC(N)(Cc1ccc(O)c(O)c1)C(=O)O` (stereo not given): the call in experiment [17] was inactive. The Potency result in [4], in [5], in [7], in [8], in [9] and in experiment [11] was “inactive” throughout. Further, the Potency result in experiment [15] and in [13] was “inactive” each time.
On to `Cc1cccc(C(=O)NCN2CCN(c3ccccc3C#N)CC2)c1`, for which, in [1], the outcome was inactive. The activity change, negative = inhibition in experiment [14] was 0.112% (inactive). Further, the max response in experiment [14] (setting [18]) is -23.9%; in experiment [14] (setting [19]), -22.6%. Besides, the Potency result in [2], in [3], in experiment [4], in experiment [5], in [7] and in [8] was “inactive” each time. Moreover, the Potency result in experiment [9], in experiment [11], in [15] and in experiment [13] was “inactive” each time.
Regarding `CCCn1c(=O)c2[nH]c(C3CCCC3)nc2n(CCC)c1=O`, the outcome in experiment [1] was inactive. Also, the activity change, negative = inhibition in [14] was 7.3% (inactive). The max response in experiment [14] (setting [18]) is 9.56%; in experiment [14] (setting [19]) it was 17.6%. Also, the Potency entry in experiment [2], in [3], in experiment [4], in experiment [9], in [11] and in experiment [15] was “inactive” throughout. In addition, the Potency entry in [13] and in [16] was “inactive” each time.
With `CC[C@@H]1Cc2cc(O)ccc2C2=C1c1ccc(O)cc1C[C@H]2CC`, the call in [1] was inactive. In addition, the activity change, negative = inhibition in experiment [14] was -3.04% (inactive). Moreover, the max response in experiment [14] (setting [18]) was -26.2%; in experiment [14] (setting [19]), -25.3%. In addition, the Potency entry in [2], in experiment [4], in [15] and in [13] was “inactive” throughout. Also, the Potency is 5.62 µM (active) in [5]; 4.47 µM (active) in [6]; 11.2 µM (active) in [7]; 11.2 µM (active) in [8]; 4.47 µM (active) in experiment [10]; 11.2 µM (active) in experiment [11].
As to `O=c1ccn([C@@H]2O[C@H](COP(=O)(O)OP(=O)(O)O)[C@@H](O)[C@H]2O)c(=O)[nH]1`, in [14], the activity change, negative = inhibition was 1.87% (inactive). The max response in experiment [14] (setting [18]) was -6.87%; in experiment [14] (setting [19]), -4.31%. Moreover, the Potency entry in experiment [3], in experiment [4], in experiment [5], in experiment [6], in [8] and in experiment [9] was “inactive” each time. Besides, the Potency result in experiment [10], in experiment [11], in [15] and in [13] was “inactive” throughout.
`CCCCOC(=O)NS(=O)(=O)c1sc(CC(C)C)cc1-c1ccc(Cn2c(CC)nc3c(C)cc(C)nc32)cc1`: in experiment [1], the compound was called inactive. Further, the activity change, negative = inhibition in experiment [14] was -0.147% (inactive). Besides, the figures for the max response in experiment [14] (setting [18]) and in [14] (setting [19]) were 28.5% and 27.6%, respectively. The Potency entry in experiment [3] and in [15] was “inactive” each time. The Potency in experiment [5] was 7.08 µM (active); in [6], 8.91 µM (active); in experiment [7], 11.2 µM (active); in [8], 11.2 µM (active); in experiment [10], 7.94 µM (active); in experiment [11], 12.6 µM (active).
For `N[C@H](C(=O)O)c1cc(O)cc(O)c1`, the compound was called inactive in experiment [1] and in experiment [12]. For the same compound, the activity change, negative = inhibition in experiment [14] was 10.3% (inactive) and 1.43% (inactive) and 0.261% (inactive). The max response was 7.08% and 3.62% and -19% in [14] (setting [18]); 19.7% and 15.4% and -15.9% in [14] (setting [19]). In addition, the Potency result in experiment [2], in experiment [3], in experiment [4], in [5], in [6] and in [7] was “inactive” each time. Moreover, the Potency result in [8], in [9], in experiment [10], in [11], in experiment [15] and in experiment [13] was “inactive” throughout.
